# This is a sample that favours compounds with a hit; in the whole collection about 19% have one here.
# DT40 TDP1 CPT = growth inhibition of DT40 Tdp1-/-;hTDP1 cells with camptothecin (screen for TDP1 inhibitors). chicken DT40 Tdp1-/-;hTDP1 cells + 20 nM CPT, ATP luminescence, 48 h. Potency, µM (top dose mostly 46.2 µM), for inactives: top-dose activity change, negative = growth inhibition, most hits filed as inhibitors. actives 12% (n = 420,000); note: potency is the fitted concentration of half-maximal effect; nearly all actives have a fitted effect of over 55% in size
#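 Cell growth measured by CellTiter-Glo luminescence after a minimum 48 h, 37 C compound exposure with 20 nM CPT in Tdp1-knockout DT40 cells stably expressing hTDP1, seeded 400/well; qHTS titration format.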
# Giardia killer = Giardia lamblia killing. activity change, % at 7.66 µM, hits read low. actives 0.15% (n = 340,000). Giardia lamblia trophozoite viability; in the data active = activity change below about -80%; inconclusive = between about -30% and that limit;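 note: parasites exposed to compound for two days anaerobically before the ATP read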
#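 Each well holds 100 Giardia trophozoites and compound. After two days (48 hrs) at 37 deg C in anaerobic conditions, ATP is quantified by luminescence.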
# ELG1 DNA repair = blocks ELG1-dependent DNA repair in HEK293T cells; HEK293T ELG1-luciferase reporter, luminescence, 16 h; DNA damage induced by 5-fluorouridine; Potency, µM (top dose mostly 46.1 µM), for the others: at the highest dose activity change, negative = inhibition, most hits filed as inhibitors; actives 2.3% (n = 330,000); note: potency is the fitted concentration of half-maximal effect; nearly all actives have a fitted effect of over 55% in size
#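 Reporter activity after DNA damage by 5-fluorouridine is monitored. Compound-treated cells incubate 16 hr at 37 °C, then ONE-Glo is added for 30 min before luminescence reading.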
# TDP1 cell noCPT = qHTS for Inhibitors of human tyrosyl-DNA phosphodiesterase 1 (TDP1): qHTS in cells in absence of CPT. DT40 Tdp1-/- hTDP1 cells, no CPT, ATP luminescence, 48 h. Potency, µM (highest dose often 46.2 µM), inactives show at the top dose activity change, negative = growth inhibition, most hits filed as inhibitors. actives 15% (n = 420,000); note: potency is the fitted concentration of half-maximal effect; nearly all actives have a fitted effect of over 55% in size
#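 Readout: luminescence from CellTiter-Glo after 30 min in the dark at RT. Cells: DT40 Tdp1-/- with stable hTDP1, 400/well. Exposure: compounds alone, ≥48 hr, 37 °C.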
# IL-1B inflam inh = inhibitors of inflammasome signaling (IL-1 beta secretion) | THP-1 LPS/ATP IL-1B secretion, AlphaLISA, 16 h; stronger effect = lower value | activity change, % at 57.5 µM | actives 4.7% (n = 360,000); in the data active = activity change below about -50%; inconclusive = mostly about -30% to -49%
#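 Secreted IL-1B measured by AlphaLISA bead assay after 16 h compound exposure of THP-1 cells; compounds (final up to 57.5 uM) added 1 h before LPS (250 ng/mL) and ATP (1.25 mM) stimulation; lower signal means less secretion.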
# TDP1 inh = TDP1 (human) enzyme inhibition; actives 0.28% (n = 350,000); Q9NUW8; recombinant TDP1, AlphaScreen DNA substrate cleavage; Potency, µM (top dose mostly 130 µM), for inactives: at the highest dose activity change, negative = inhibition, hits mostly inhibitors; note: potency is the fitted concentration of half-maximal effect; nearly all actives have a fitted effect of over 40% in size
# Target sequence (Q9NUW8 whole entry, looked up): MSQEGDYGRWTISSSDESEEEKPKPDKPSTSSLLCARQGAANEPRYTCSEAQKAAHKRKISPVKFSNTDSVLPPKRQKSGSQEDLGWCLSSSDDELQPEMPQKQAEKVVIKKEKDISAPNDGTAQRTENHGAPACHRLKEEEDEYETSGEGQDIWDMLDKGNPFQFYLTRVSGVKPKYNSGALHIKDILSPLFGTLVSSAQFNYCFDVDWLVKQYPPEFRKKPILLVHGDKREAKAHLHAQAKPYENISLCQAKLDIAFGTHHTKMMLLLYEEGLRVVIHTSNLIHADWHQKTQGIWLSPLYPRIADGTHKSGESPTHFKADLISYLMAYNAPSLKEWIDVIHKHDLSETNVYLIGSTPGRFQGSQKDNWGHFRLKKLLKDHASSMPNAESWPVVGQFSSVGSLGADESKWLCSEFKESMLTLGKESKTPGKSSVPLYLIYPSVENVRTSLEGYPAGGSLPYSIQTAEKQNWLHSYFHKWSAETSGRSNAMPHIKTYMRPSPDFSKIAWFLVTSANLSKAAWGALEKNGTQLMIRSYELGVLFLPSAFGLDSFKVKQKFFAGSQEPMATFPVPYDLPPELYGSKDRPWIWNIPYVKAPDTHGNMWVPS
#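 Steps: enzyme plus compound, 15 min RT; add biotin/phosphotyrosine-FITC oligonucleotide (15 nM final), react 5 min; add donor/acceptor beads (10 ug/ml final), 10 min; read AlphaScreen. Tdp1 at 1 nM final.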
# * hit, by the source's call; ? = inconclusive; · = no result given; ! = not confirmed by another sample; [ ] = remark or other dose. Unless noted, calls come from the whole dose curve; as a rule, active = well fitted curve in the direction sought with a large enough effect; inconclusive = small, poorly fitted or top-dose-only effect, or another doubt; inactive = no such curve, though single readings can be large; an effect the other way counts as inactive or inconclusive. % is set by controls: 0 for no effect and ±100 for the full control effect.
SMILES,DT40 TDP1 CPT,Giardia killer,ELG1 DNA repair,TDP1 cell noCPT,IL-1B inflam inh,TDP1 inh
CCn1c(=O)n(CC)c2cc(N3CCCCC3)c(NC(=O)Nc3cc(Cl)ccc3OC)cc21,23µM*,·,·,18µM*,·,10%
Cc1cc2ccccc2n1CCNC(=O)C(C)Oc1ccccc1 (centres undefined),23µM*,4,?,-20%,-17,10%
CC(C)C(=O)OCC(=O)[C@@]12O[C@H](C3CCCCC3)O[C@@H]1C[C@H]1[C@@H]3CCC4=CC(=O)C=C[C@]4(C)[C@H]3[C@@H](O)C[C@@]12C,-8%,·,·,-16%,·,·
COc1ccc(C2C(=O)N(C3CCCCC3)CC(=O)N2Cc2ccc3c(c2)OCO3)cc1 (centres undefined),?,0,?,?,-23,-1%
NC(=O)C1CCN(S(=O)(=O)c2cc3c(cc2Cl)NC(=O)CO3)CC1,8%,·,·,-2%,·,3%
CN1CCN(C(=S)Nc2ccc(Cl)cc2Cl)CC1,-12%,-3,14%,?,7,-2%
COc1ccc(-c2csc(=Nc3ccccc3)n2CCO)cc1,?,33,?,?,-24,8%
Nc1ccc(Cc2ccc(N)c(O)c2)cc1O,23µM*,3,9.2µM*,?,6,-1%
O=C(c1ccco1)[C@@H]1[C@@H]2C(=O)N(c3ccc(F)cc3)C(=O)[C@@H]2[C@H]2C=Cc3ccccc3N21,6.5µM*,-11,9%,18µM*,-18,8%
CC1COc2c(N3CCN(C)CC3)c(F)cc3c(=O)c(C(=O)O)cn1c23 (centres undefined),21µM*!,5,·,13µM*!,-21,10%[56.1 µM]
CCOC(=O)c1c(CSc2ccccc2)n(C)c2cc(Br)c(OC)c(O)c12,?,2,-11%,?,-27,·
CCC1CN(C(=O)N2CCC(C(=O)NCCOC)CC2)c2ccccc2O1 (centres undefined),-14%,·,·,-12%,·,-4%
Cc1cccc(CSc2cccc3cccnc23)c1,4.1µM*,13,?,3.7µM*,-110*,1%
COc1ccc(CC(=O)Nc2cccc(-c3ccc4nnc(C)n4n3)c2)cc1OC,-25%,-4,?,9.2µM*,?,0%
Cc1ccc(-c2csc(=Nc3ccccc3)n2CCCO)cc1,16µM*,·,·,10µM*,·,16%
Cc1nc(N2CCN(C(=O)c3ccco3)CC2)c2c3c(sc2n1)CCC3,16µM*,2,23µM*,12µM*,?,8%
Cc1ccc2c(c1)sc1nc(=O)n(-c3ccc(Cl)cc3)c(=O)n12,-9%,-12,28%,-17%,-5,4%
CCOC(=O)Cn1nnc(-c2ccc(S(C)(=O)=O)cc2)n1,4%,17,6%,-1%,-60*,4%
CCOC(=O)c1c(CN2CCN(Cc3ccccc3)CC2)n(C)c2cc(Br)c(OC)cc12,?,23,-5%,16µM*,-10,1%
CCSc1nnc2c(n1)[nH]c1c(C)cccc12,13µM*,-26,-7%,13µM*,-30,6%
CC(C)(C)c1ccc(-c2nc(C#N)c(N3CCC(C(N)=O)CC3)o2)cc1,15%,-10,3%,?,-94*,·
Cc1c(Cl)cccc1-c1ccc(C(=O)Nc2ccc(F)cc2)o1,12µM*,·,·,9.2µM*,·,-3%[12.3 µM]
C[C@@H]1CN([C@@H](C)CO)C(=O)CCCn2nncc2CO[C@H]1CN(C)Cc1ccc(-c2ccccc2)cc1,0%,·,·,16µM*,27,·
CCOC(=O)c1c(C)n(S(=O)(=O)c2ccc(C)cc2)c2ccc(NS(=O)(=O)c3ccc(C)cc3)cc12,18µM*,·,·,21µM*,·,·
O=c1oc2ccccc2c(Nc2ccc(Cl)cc2)c1[N+](=O)[O-],?,11,?,13µM*,-24,0%
SMILES,DT40 TDP1 CPT,Giardia killer,ELG1 DNA repair,TDP1 cell noCPT,IL-1B inflam inh,TDP1 inh
Cc1nc(N)c(C#N)c(-c2ccc3c(c2)OCO3)c1C,-22%,6,-2%,10%,17,·
Cc1ccc(S(=O)(=O)N2CCOCC2)cc1NC(=O)c1cc(-c2ccccn2)nc2ccccc12,?,35,?,-27%,-51*,5%
CCOC(=O)c1cc([N+](=O)[O-])sc1NC(=O)c1ccc(S(=O)(=O)N2CC3(C)CC2CC(C)(C)C3)cc1 (centres undefined),2.3µM*,?,?,2.6µM*,56,3%
COc1ccccc1NC(=O)C(=O)c1cc(C)n(-c2cc(C)cc(C)c2)c1C,?,·,·,?,·,0%
CCOC(=O)c1sc(NC(=O)c2cccs2)cc1C,?,-10,?,?,?,2%
CCOc1ccc(NC(=O)N(Cc2c[nH]c3ccccc23)C2CCCCC2)cc1,8.2µM*,·,·,18µM*,·,2%
O=C(Cc1ccc(F)cc1)Nc1ccc2[nH]ncc2c1,3%,14,-19%,?,-4,·
Cc1ccc(CN2CCSc3ccc(C(=O)Nc4ccc(C)cc4)cc32)cc1,16µM*,·,·,16µM*,·,1%
CCN(CC)C(=O)c1cccc(-c2csc(C(O)(c3ccccc3)C(F)(F)F)n2)c1 (centres undefined),?,·,·,16µM*,-4,·
C=CCN1C(=O)/C(=C2/Sc3ccc(OC)cc3N2C)SC1=NCc1ccccc1,?,-9,10%,?,1,0%
O=C(CN(c1ccc(Br)cc1)S(=O)(=O)c1ccc(Cl)c([N+](=O)[O-])c1)NCC1CCCO1 (centres undefined),16µM*,-14,·,?,-98*,·
COCCNC(=O)/C(C#N)=C/c1ccc(O)cc1,-21%,6,?,-14%,2,1%
CCCCN(C)S(=O)(=O)c1ccc(C(=O)Nc2nnc(-c3cccs3)o2)cc1,·,·,-18%,·,·,9%
Cc1ccc(S(=O)(=O)NCCc2csc(-c3cccc(F)c3)n2)cc1,21µM*,·,·,15µM*,·,7%
Cc1cccc(-c2nnn3c2nc(NCCc2ccc(S(N)(=O)=O)cc2)c2ccccc23)c1,15µM*,11,2.6µM*,16µM*,-9,4%
O=C(Cc1n[nH]c(=O)c2ccccc12)OCC(=O)c1ccc(F)cc1,-1%,-10,-4%,-6%,9,-7%

# Source: PubChem BioAssay (National Center for Advancing Translational Sciences (NCATS))
